# Compound activity as filed in PubChem BioAssay.
# EBNA-1 inh – blocks EBNA-1 binding to DNA; AID 1950; inhibition, % at 14.8 µM; 0.34% of 300,000 active; EBNA-1 DNA binding, fluorescence polarization; in the data active = inhibition above about 28%
# PAFAH1B3 FP inh – blocks human PAF acetylhydrolase 1B catalytic subunit 3; Q15102; recombinant PAFAH1B3, FP-rhodamine probe, fluorescence polarization; inhibition, % at 3.39 µM; 0.28% of 340,000 active; AID 492972;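 active = inhibition above the screen-wide average of all tested compounds plus 3 SD, cut at about 25% in these data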;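 note: 0% = enzyme with DMSO only and 100% = wells lacking PAFAH1B3 protein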
# Target sequence (Q15102 whole entry, looked up): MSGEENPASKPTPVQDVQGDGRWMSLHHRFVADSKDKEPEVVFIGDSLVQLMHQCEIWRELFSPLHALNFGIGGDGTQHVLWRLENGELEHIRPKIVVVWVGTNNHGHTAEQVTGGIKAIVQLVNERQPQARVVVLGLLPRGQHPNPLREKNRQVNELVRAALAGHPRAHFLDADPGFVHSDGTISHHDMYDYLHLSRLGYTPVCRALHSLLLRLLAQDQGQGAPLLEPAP
# PAFAH1B2 inh – PAFAH1B2 (human) inhibition. P68402. recombinant PAFAH1B2, FP-rhodamine activity probe, fluorescence polarization. inhibition, % at 3.39 µM. 1.2% of 340,000 active. AID 492953;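 active = inhibition above the mean of all tested compounds plus 3 SD, cut at about 24% in these data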;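 note: 0% = enzyme with DMSO and 100% = wells lacking PAFAH1B2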
# Target sequence (P68402 whole entry, looked up): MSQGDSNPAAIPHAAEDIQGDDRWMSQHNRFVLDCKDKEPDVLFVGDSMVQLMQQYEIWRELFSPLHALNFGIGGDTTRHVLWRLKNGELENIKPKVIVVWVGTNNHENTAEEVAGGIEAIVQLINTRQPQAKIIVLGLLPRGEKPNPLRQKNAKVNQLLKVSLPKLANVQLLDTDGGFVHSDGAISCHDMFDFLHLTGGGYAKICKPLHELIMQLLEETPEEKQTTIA
# PAFAH2 inh – inhibitors of human PAFAH2; Q99487; recombinant PAFAH2, FP-rhodamine activity probe, fluorescence polarization; inhibition, % at 3.39 µM; 0.99% of 340,000 active; AID 492956;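 active = inhibition above the mean over all tested compounds plus 3 SD, cut at about 30% in these data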;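 note: inhibitors block probe labeling of enzyme so polarization drops; 0% = enzyme with DMSO and 100% = wells lacking PAFAH2 protein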
# ZTA DNA inh – counter-screen for EBNA-1 inhibitors: inhibitors of Epstein-Barr virus ZTA | ZTA-DNA binding, fluorescence polarization | inhibition, % at 11 µM | P03206 | 0.15% of 320,000 active | AID 2234; in the data active = inhibition above about 33%
# Target sequence (P03206 whole entry, looked up): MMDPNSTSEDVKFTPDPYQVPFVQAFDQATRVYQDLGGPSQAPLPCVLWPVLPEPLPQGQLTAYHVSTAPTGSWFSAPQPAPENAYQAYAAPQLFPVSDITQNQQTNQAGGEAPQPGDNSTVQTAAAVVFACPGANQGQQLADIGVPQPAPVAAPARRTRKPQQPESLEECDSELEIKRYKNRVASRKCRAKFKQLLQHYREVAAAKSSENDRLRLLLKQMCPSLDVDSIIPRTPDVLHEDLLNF
# rCAG RNA binder – molecules binding r(CAG) RNA repeats | r(CAG) RNA repeat, TO-PRO-1 dye displacement fluorescence | inhibition, % at 3 µM | 1.3% of 370,000 active | AID 651821;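 active = inhibition above the plate cutoff, the mean of all test compounds on that plate plus 3 SD, cut at about 35% in these data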;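 note: 0% = DMSO alone and 100% = 100 µM mitoxantrone as full dye displacement; higher means more dye released from RNA so lower well fluorescence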
# PAFAH2 FP conf – confirmation of human PAFAH2 inhibitors; shares compounds with PAFAH2 inh; recombinant PAFAH2, FP-rhodamine activity probe, fluorescence polarization; inhibition, % at 3.39 µM; 65% of 2,300 active;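 active = mean inhibition over three repeats above a set limit taken from the earlier primary screen, cut at about 30% in these data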;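 note: inhibitor blocks binding of rhodamine activity probe so polarization falls; 0% = enzyme with DMSO and 100% = wells lacking PAFAH2 protein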
# * hit, by the source's call; i = inactive; · = no result given. An excerpt weighted towards active compounds, which were near 2.9% of everything screened.
SMILES,EBNA-1 inh,PAFAH1B3 FP inh,PAFAH1B2 inh,PAFAH2 inh,ZTA DNA inh,rCAG RNA binder,PAFAH2 FP conf
O=C(O)c1ccccc1NSc1ccccc1[N+](=O)[O-],2.6,6.2,3.9,37.4*,13.8,23.4,25.6
CCOC(=O)c1cc(C#N)c(N2CCN(c3ccccn3)CC2)nc1-c1ccccc1,2.3,-2.1,2.5,-4.5,-0.1,6.6,·
CCCCCCNC(=O)C1CSCCS(=O)(=O)N1Cc1ccc(C)cc1 (stereo not drawn),·,·,·,·,·,-0.5,·
CCOC(=O)c1ccccc1NC(=O)C1CCCO1 (stereo not drawn),-0.5,3.4,-2.5,41.7*,-6.6,-2.8,1.2
Cc1ccc(S(=O)(=O)N2CCC(NC(=O)C3CCCCC3)CC2)cc1,-8.9,-3.1,-2.4,-7.3,3.0,1.1,·
Nc1nnc(CC(=O)N/N=C/c2ccc(-c3ccccc3Cl)o2)s1,0.7,-1.3,-1.1,29.7*,7.9,20.1,23.3
Cc1ccc(NC(=O)COC(=O)CC2CC3CCC2C3)cc1S(=O)(=O)N1CCOCC1 (stereo not drawn),·,2.8,5.0,69.5*,·,3.5,65.0*
CCOC(=O)c1ccc(NC(=O)C2(c3ccccc3)CCCC2)cc1,1.3,-1.2,14.1,-1.7,9.8,-5.0,·
N#Cc1ccccc1Sc1ccccc1C(=O)OCC(=O)NC12CC3CC(CC(C3)C1)C2,1.0,2.3,2.9,50.3*,-7.6,-1.3,46.9*
Cc1ccccc1N(CC(=O)Nc1ccccc1C(=O)O)S(C)(=O)=O,-18.3,-1.5,1.8,-3.0,7.2,8.9,·
O=C(COC(=O)C12CC3CC(CC(C3)C1)C2)Nc1ncc(Cl)cc1Cl,2.4,3.6,14.5,43.4*,-7.9,-2.2,25.6
COc1ccc(C(=O)OCN2C(=O)c3ccccc3C2=O)cc1,-14.2,1.3,2.5,36.8*,-17.2,-5.8,23.8
O=C(COC(=O)CCC(=O)c1ccc(Cl)cc1)NC1CC1,-7.2,2.3,0.8,2.4,1.7,-3.5,·
COc1ccc(Cn2cc(CN3CC(N4CCN(CCN(C)C)CC4)CS3(=O)=O)nn2)cc1 (stereo not drawn),·,·,·,·,·,2.6,·
CCNC(=O)N(C)c1c(CC)nc2ccc(C(=O)N3CCN(S(=O)(=O)CC)CC3)cn12,·,·,·,·,·,1.6,·
COc1cc(C(=O)Nc2ccc(S(=O)(=O)Nc3cc(C)on3)cc2)cc(OC)c1OC,5.5,15.0,1.0,-3.9,-3.9,9.7,·
O=C(CNc1ccc(Cl)c(C(F)(F)F)c1)N1CCN(S(=O)(=O)c2ccccc2)CC1,·,1.2,1.4,44.9*,·,2.1,25.1
O=[N+]([O-])c1ccc(O)c(/C=N/Nc2ccccc2Cl)c1,9.5,10.9,3.4,74.3*,1.4,23.2,62.2*
COc1ccccc1NC(=O)COC(=O)/C=C/c1ccc(OC)c(OC)c1,·,8.0,5.4,37.0*,·,-1.9,21.8
N#Cc1ccc(Cl)cc1NC(=O)COC(=O)c1cccc(S(=O)(=O)N2CCOCC2)c1,·,1.1,2.7,45.8*,-0.6,4.1,37.9*
N#Cc1cccc(NC(=O)COC(=O)c2ccccc2Sc2ccccc2C#N)c1,14.1,-2.1,-6.0,44.6*,3.3,6.3,38.7*
Cc1cc(NS(=O)(=O)c2ccccc2)cc(Cl)c1O,-0.3,-1.2,0.0,-0.6,1.0,0.6,·
O=C(COC(=O)c1ccccc1C(=O)c1ccc(Cl)cc1)NCc1ccccc1,7.8,5.5,3.8,33.6*,-16.3,-4.1,26.4
O=C(COC(=O)c1ccc2ncsc2c1)Nc1cccc(Cl)c1,·,-3.0,-2.5,92.5*,-14.4,3.6,77.4*
O=C(NC1CCCC1)N[C@@H]1CC[C@@H](CC(=O)N2CCOCC2)O[C@@H]1CO,·,·,·,·,·,1.4,·
SMILES,EBNA-1 inh,PAFAH1B3 FP inh,PAFAH1B2 inh,PAFAH2 inh,ZTA DNA inh,rCAG RNA binder,PAFAH2 FP conf
CCOc1ccc2noc3c2c1C(=O)c1ccccc1-3,-9.8,19.0,17.6,31.4*,2.0,i,19.4
CCC(=O)N[C@@H]1C[C@@H]2O[C@@H](CO)CC[C@@H]2O[C@@H]1CCc1ccc(-c2cccc(OC)c2)cc1,·,·,·,·,·,-0.4,·
COc1cc(/C=C/C(=O)OCC(=O)NCCC2=CCCCC2)ccc1O,12.7,-4.8,3.5,56.7*,-6.8,-1.7,63.0*
O=C(CNC(=O)C12CC3CC(CC(C3)C1)C2)NCc1ccccc1,-1.8,-2.5,4.3,10.6,-11.6,-4.6,·
COC(=O)C12C=C3CC(c4ccc(OC)cc4)=C3C(=O)N1Cc1[nH]c3ccccc3c1C2 (stereo not drawn),·,·,·,·,·,8.9,·
Cc1nc2ccccc2c(=O)n1/N=C/c1ccccc1O,7.2,7.7,3.2,-6.9,-8.3,3.2,·
COc1ccc(C(=O)NC23CC4CC(CC(C4)C2)C3)cc1,-1.0,5.2,8.6,12.2,-0.8,-4.9,·
N#CCC(=O)Nc1ccc(C(=O)OCC(=O)C23CC4CC(CC(C4)C2)C3)cc1,20.3,-4.8,6.7,63.2*,13.1,15.2,61.7*
COc1cccc2c1C(=N)c1c(O)c3c(c(O)c1C2=O)CC(O)(C(C)=O)CC3OC1CC(N)C(O)C(C)O1 (stereo not drawn),·,7.6,11.3,11.2,·,·,·
C#CCn1c2ccccc2c(=O)n1CCOc1ccccc1OC,·,·,·,·,·,0.9,·
Cc1cc(C)c(NC(=O)COC(=O)c2ccc([N+](=O)[O-])s2)c(C)c1,-18.9,13.2,5.6,20.1,-0.2,-0.2,·
COc1ccc(NC(=O)CSc2nnc(-c3n[nH]c4c3CCC4)n2N)cc1,·,·,·,·,·,0.1,·
Cc1cccc(NC(=O)COC(=O)c2cccc(S(=O)(=O)N3CCCCCC3)c2)c1,·,-6.5,3.2,74.2*,1.1,3.8,63.0*
O=C(c1cc2c(s1)CCCC2)n1cccn1,-2.3,-0.5,1.4,63.2*,-7.2,·,55.1*
CSc1ncccc1C(=O)OCC(=O)NC12CC3CC(CC(C3)C1)C2,·,3.0,12.7,72.0*,·,-0.2,72.3*
O=C(COC(=O)CC1CC2CCC1C2)NCc1ccc(F)cc1 (stereo not drawn),·,15.6,14.5,50.2*,·,2.1,39.1*
CC(C)c1ccc(NC(=O)COC(=O)CC2CCCC2)cc1,·,7.6,4.4,53.5*,·,-3.6,26.7
O=C(COC(=O)C1C2CC3OC(=O)C1C3C2)Nc1cccc(C(F)(F)F)c1 (stereo not drawn),-2.0,9.6,-1.8,70.8*,-17.3,-1.8,78.5*
COc1ccc(CN2C(=O)CN(S(C)(=O)=O)CC2(C)c2nnnn2C2CCCCC2)cc1 (stereo not drawn),·,·,·,·,·,1.6,·
COC(=O)[C@]12C[C@H](CC(=O)NCc3cccc(C(F)(F)F)c3)C(=O)N(CCC3=CCCCC3)C1=C[C@H](C(C)(C)C)O[C@@H]2C,·,·,·,·,·,4.5,·
CNC(=O)COC(=O)c1ccc(OCC(=O)Nc2ccccc2OC)c(OC)c1,-14.6,5.5,4.4,3.4,-2.7,-1.8,·
COc1ccc(OC)c(S(=O)(=O)N(CC(=O)NC2CCC(C)CC2)c2cc(C)cc(C)c2)c1 (stereo not drawn),·,·,·,·,·,3.2,·
O=C(Cc1csc(NC(=O)Nc2ccc(Cl)cc2)n1)NCc1ccccn1,-0.2,0.5,6.3,-0.6,12.2,30.3,·
CC1(C(=O)OCC(=O)Nc2ccccc2)CC1(Cl)Cl (stereo not drawn),10.9,1.8,0.8,56.2*,-2.3,-2.1,50.9*
CCN(CC)c1ccc(/C=N/n2c(-c3ccccc3Br)n[nH]c2=S)cc1,2.0,0.9,9.1,30.7*,-14.9,27.8,9.8
COC(=O)C1=C(C)N(Cc2ccccc2C(F)(F)F)C(=NCc2ccc(C(F)(F)F)cc2)NC1c1ccc(Cl)cc1 (stereo not drawn),·,·,·,·,·,3.9,·
